HT1080NT lethal – qHTS for induction of synthetic lethality in tumor cells producing 2HG: qHTS for the HT-1080-NT fibrosarcoma cell line; HT-1080-NT fibrosarcoma viability, CellTiter-Glo ATP luminescence, 48 h; Potency, µM (top dose mostly 46.1 µM), most hits filed as cytotoxic; actives 1.6% (n = 360,000); AID 686970, 2013;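 also: NT is the 2HG producing partner of a matched IDH1 knockdown line; nearly all actives have a fitted effect of over 55% in size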
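A 48-hour cytotoxicity screen used HT-1080-NT cells plated 2 hours before compound delivery. ATP-based CellTiter-Glo luminescence measured viability, normalized to DMSO and no-cell controls.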
DT40 TDP1 no CPT – qHTS for Inhibitors of human tyrosyl-DNA phosphodiesterase 1 (TDP1): qHTS in cells in absence of CPT; AID 686978, 2013; DT40 Tdp1-/- hTDP1 cells, no CPT, ATP luminescence, 48 h; Potency, µM (top dose mostly 46.2 µM), usual class: inhibitors; actives 15% (n = 420,000); also: nearly all actives have a fitted effect of over 55% in size
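Compound effects on proliferation are scored in DT40 Tdp1-/-;hTDP1 cells in the absence of CPT. ATP levels (CellTiter-Glo luminescence) are recorded after a ≥48 hr, 37 °C incubation.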
HT1080 IDH1KD tx – qHTS for induction of synthetic lethality in tumor cells producing 2HG: qHTS for the HT-1080-IDH1KD cell line | actives 2% (n = 360,000) | HT-1080 IDH1 knockdown viability, ATP luminescence, 48 h | Potency, µM (top dose mostly 46.1 µM), hits mostly cytotoxic | AID 686971, 2013
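After a 2 h attachment period, IDH1KD HT-1080 cells took pin-transferred compound for 48 h at 37 °C; ATP-based luminescence after 10 min room-temperature reagent incubation reported viability.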
KB-V1 MDR tox – qHTS assay for MDR1-selective chemotherapeutics: Primary screen using the drug-selected MDR subline cells KB-V1. KB-V1 MDR cells viability, CellTiter-Glo, 72 h. actives 3.4% (n = 400,000). Potency, µM (series often up to 46.1 µM), hits mostly cytotoxic; also: nearly all actives have a fitted effect of over 60% in size
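KB-V1, DMEM (no phenol red) + 10% FBS; cpd pin-transferred, titration series; 72 h, 37 degrees C; CellTiter-Glo, luminescence. Data normalized, curve-fit.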
TDP1 cell CPT – qHTS for Inhibitors of human tyrosyl-DNA phosphodiesterase 1 (TDP1): qHTS in cells in presence of CPT; actives 12% (n = 420,000); chicken DT40 Tdp1-/-;hTDP1 cells + 20 nM CPT, ATP luminescence, 48 h; Potency, µM (highest dose often 46.2 µM), actives largely listed as inhibitors; also: nearly all actives have a fitted effect of over 55% in size
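Chicken DT40 Tdp1-/- cells complemented with human TDP1, 400 cells/well, exposed to compounds plus 20 nM camptothecin for at least 48 h at 37 C; viability read as ATP content by CellTiter-Glo luminescence.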
KB-3-1 cytotox – qHTS assay for MDR1-selective chemotherapeutics: Primary screen using the parental adenocarcinoma cell KB-3-1; KB-3-1 viability, CellTiter-Glo ATP luminescence, 72 h; Potency, µM (highest dose often 46.1 µM), actives largely listed as cytotoxic; actives 1.4% (n = 400,000); AID 1347075, 2019; also: nearly all actives have a fitted effect of over 60% in size
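Using CellTiter-Glo luminescence, growth of non-resistant KB-3-1 adenocarcinoma cells is assessed 72 h after pin-tool compound addition at 37 °C. Normalized responses across the concentration series yield fitted curves.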
Numbers stand for hits; 0 = inactive; ? = inconclusive; - = not tested or not shown; [ ] = another dose, or the depositor's remark. Shown are actives, neighbours in structure and some others; about 19% of the full set was active somewhere. Calls follow the shape of the dose curve; as a rule, active = well fitted curve in the direction sought with a large enough effect; inconclusive = small, poorly fitted or top-dose-only effect, or another doubt; inactive = no such curve, though single readings can be large; an effect the other way counts as inactive or inconclusive.

SMILES	HT1080NT lethal	DT40 TDP1 no CPT	HT1080 IDH1KD tx	KB-V1 MDR tox	TDP1 cell CPT	KB-3-1 cytotox
O=C(Nc1cccc(O)c1)c1c(O)c2ccccc2[nH]c1=O	0	?	0	0	18µM	0
C=C(C(=O)c1ccccc1)C(NC(C)(C)C)c1ccccc1 (stereo not drawn)	6.5µM	2.3µM	5.8µM	?	2.1µM	3.7µM
COc1ccc(CNCCC(c2ccccc2)c2ccc(OC(C)C)cc2)cc1OC (stereo not drawn)	21µM	23µM	18µM	?	23µM	?
COc1ccc(N=C2C(=O)Nc3ccccc32)cc1	?	0	0	0	0	0
COc1cc(CCC(=O)NCc2ccc3c(c2)CCN3C(=O)c2ccccc2)cc(OC)c1OC	-	0	-	0	0	0
Cc1noc(C)c1C(=O)N1CCC[C@@]2(CCN(C(=O)Nc3cccc(C#N)c3)C2)C1	-	0	-	-	0	-
O=C(O)c1cc([N+](=O)[O-])ccc1Oc1ccccc1	0	0	?	?	0	0
C=CCN1C(=O)C(CC(=O)Nc2ccc(OC)cc2)N(Cc2ccco2)C1=S (stereo not drawn)	0	0	0	21µM	0	0
O=C(COCc1cc(-c2ccc3c(c2)OCO3)on1)Nc1cc(C(F)(F)F)ccc1Cl	-	?	-	0	?	0
O=C1c2cccc(-c3ccc(C(F)(F)F)cc3)c2C2CC=CCN12 (stereo not drawn)	?	?	?	0	?	0
CC1CCN(c2ccc(-c3cccc(NC(=O)c4ccco4)c3)nn2)CC1	?	?	?	0	?	0
CCOC(=O)Nc1ccc(C)cc1NC(=O)OCC	0	0	0	0	0	0
COc1ccc(C2C(C(=O)Nc3cc(C)on3)c3ccccc3C(=O)N2C)cc1 (stereo not drawn)	0	0	0	0	?	0
NCC12CC3CC(C1)CC(c1ccc(Cl)cc1)(C3)C2	23µM	6.5µM	?	?	6.5µM	0
COc1ccc(CC(=O)Nc2cc(S(=O)(=O)N3CCOCC3)ccc2N2CCCC2)cc1	0	0	0	0	0	0
CN(Cc1ccccc1F)C(=O)CCNC(=O)c1ccc(C(C)(C)C)cc1	0	?	0	0	?	0
Cc1ccc2c(CC(=O)OCc3cc(=O)n4c(n3)sc3ccccc34)coc2c1	0	0	0	?	0	0
COc1ccc(-c2ccnc(-n3ncc(C(=O)NC(C)(C)CO)c3C3CC3)n2)cc1F	-	0	-	-	0[9.04 µM]	-
CCN1CCCC1CN(Cc1cc2ccc(C)cc2[nH]c1=O)C(=S)Nc1ccccc1OC (stereo not drawn)	?	21µM	?	0	?	?
Cc1nc2[nH]c(=O)[nH]c(=O)c2[nH]1	-	0[9.04 µM]	-	-	0[9.04 µM]	-
Cc1oc(-c2ccccc2NC(=O)C2CCCO2)nc1CNC(=O)c1cc(F)c(F)cc1F (stereo not drawn)	-	0	-	-	0[9.04 µM]	-
Cc1cc(C)cc(NC(=O)Cn2c(-c3cncs3)nc3ccccc32)c1	-	20.6µM	-	0	?	0
Cc1ccc(/C=C/c2nc3ccccc3s2)s1	0	0	?	0	0	?
CCn1nc(NS(=O)(=O)c2ccccc2)c2cc3ccccc3nc21	0	?	0	0	23µM	0

Bioassay records as filed in PubChem BioAssay.
